Measurements from PubChem BioAssay AID1159580 (chemical genetic matrix, 2015).
About 2,000 (36%) of roughly 5,500 compounds were called active. Not shown: some 18% with an inconclusive outcome. No stated cut-off is given here; in the data, active means normalized growth mostly below about 0.91 (no sharp cut-off); inconclusive means no clear call, values can overlap the other calls; inactive means mostly above about 0.92. This is one part of the list.

Assay: chemical genetic growth profiling, strain panel (AID 1159580);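 further: tested at 20 µM; growth read once vehicle control cultures reached saturation at 30 °C; 1 = growth at the plate median or of vehicle wells; lower values mean less growth of the strain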
Details: S. cerevisiae deletion strains, growth OD

Measured: normalized growth

O=C1CCc2ccc(OCCCCN3CCN(c4cccc(Cl)c4Cl)CC3)cc2N1
inactive: locus YHR030C, strain SLT2, hits give low values 1.03 | locus YHR079C, strain IRE1, hits give low values 0.961 | locus YJL095W, strain BCK1, hits give low values 0.955 | locus YJR066W, strain TOR1, hits give low values 0.927 | locus YLR113W, strain HOG1, hits give low values 0.959 | locus YNL183C, strain NPR1, hits give low values 0.894 | locus YOR231W, strain MKK1, hits give low values 0.97 | locus YPL256C, strain CLN2, hits give low values 0.975
